# A selection: hits, their analogues and other compounds. The true share with any hit is near 27%.
# CYP2C9 act: human CYP2C9 activators, primary screen, biochemical, luminescence | Cytochrome P450 2C9 (Homo sapiens), P11712 | recombinant CYP2C9, luciferin-H conversion; active compounds read high; factor 1 = untreated enzyme, 0 = blocked | activation factor at 5 µM | 96,000 compounds, 1.4% hits | AID 1024, 2008;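 active = activation factor of 2 or more for CYP2C9 at a 5 µM dose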;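 note: 0 = sulfaphenazole-blocked wells and 1 = vehicle-only wells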
# CYP2C9 inhib: blockers of cytochrome P450 2C9 activity – biochemical, luminescence, ADME assay, primary screen | P11712 | CYP2C9 Supersomes, luciferin-H conversion | inhibition, % at 5 µM | 96,000 compounds, 20% hits;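 active = blocking of liver enzyme CYP2C9 beyond about 50% at 5 µM, limit read from the data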
# CYP2C19 inhib: blockers of cytochrome P450 2C19 activity – biochemical, luminescence, ADME assay, primary screen; P33261; inhibition, % at 5 µM; 96,000 compounds, 21% hits; CYP2C19 Supersomes, luciferin-H EGE luminescence, 30 min;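 active = CYP2C19 inhibition above a set limit at 5 µM in the primary screen, cut at about 50% in these data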;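 note: plate controls were negative control wells for no effect and 2.5 mM tranylcypromine positive control for full effect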
# sEH inh: soluble epoxide hydrolase inhibitors, primary screen, biochemical, human sEH; Bifunctional epoxide hydrolase 2 (Homo sapiens), P34913; recombinant human sEH enzymatic activity assay; inhibition, % at 2 µM; 91,000 compounds, 0.34% hits; in the data active = inhibition above about 80%
# sEH activator: soluble epoxide hydrolase activators, primary screen, biochemical, human sEH. Bifunctional epoxide hydrolase 2 (Homo sapiens), P34913. purified human sEH enzymatic activity, activator screen. activation, % at 2 µM. 91,000 compounds, 0.04% hits. AID 717, 2007; in the data active = activation above about 37%
# CYP2C19 act: human CYP2C19 activators, primary screen, biochemical, luminescence; recombinant CYP2C19, luciferin-H EGE luminescence; active compounds read high; 0 = fully inhibited enzyme, 1 = untreated enzyme; activation factor at 5 µM; 96,000 tested, under 10 active; AID 1025, 2008;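 active = activation factor of at least 2 at 5 µM in the primary screen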;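 note: 0 = wells with 2.5 mM tranylcypromine and 1 = vehicle-only wells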
# * marks the source's active call; other numbers are inactive results; . = not tested or not shown.
SMILES,CYP2C9 act,CYP2C9 inhib,CYP2C19 inhib,sEH inh,sEH activator,CYP2C19 act
COC(=O)c1cc(NC(=O)Cc2coc3cc(OC)ccc23)cc(C(=O)OC)c1,0.1,92*,58*,0,1,0.4
O=C(Nc1cccc(Br)c1)/C(=C\c1cccnc1)NC(=O)c1ccco1,0.9,14,4,-7,9,1
CCCS(=O)(=O)N1CCN(c2ccccc2F)CC1,0.5,47,68*,0,-1,0.3
CCCCNC(=O)CN(CCc1ccccc1)S(C)(=O)=O,0.7,25,72*,13,-10,0.3
O=C(C1CCCN(S(=O)(=O)c2ccc(F)cc2)C1)N(Cc1cccs1)C1CC1 (stereo unspecified),0.3,73*,95*,.,.,0.1
CCCCCCn1c(COc2ccccc2F)nnc1SCC(=O)N1c2ccccc2NC(=O)C1(C)C,0.5,48,33,2,-4,0.7
O=C(NCc1ccncc1)Nc1ccccc1Cl,0.2,81*,89*,.,.,0.1
O=C1c2oc3ccc(Cl)cc3c(=O)c2C(c2cccc(Br)c2)N1CCO (stereo unspecified),0.7,34,50*,6,-6,0.5
CC1(c2cnc(Nc3ccccc3)s2)CCC(=O)O1 (stereo unspecified),2.1*,-105,31,9,-9,0.7
CCOCCCNC(=O)c1c[nH]c2ccc(S(=O)(=O)Nc3cccc(OC)c3)cc2c1=O,0.3,68*,27,8,-4,0.7
Cc1cc(C)c(C(=O)c2ccc(C(=O)N(C(C)C)C(C)C)cc2)c(C)c1,0.2,82*,86*,-2,4,0.1
Cc1nc(C(=O)Nc2ccc(F)cc2)nn1-c1ccc([N+](=O)[O-])cc1,0.8,20,5,10,-7,1
CS(=O)(=O)N1CCN(Cc2ccc(C(F)(F)F)cc2)CC1,1.4,-42,42,12,-14,0.6
COCCN1CCN(c2cc(-c3ccccc3)nc3cc(-c4cccc(F)c4)nn23)CC1,.,.,.,5,-2,.
Cc1ccc(C)c(NC(=O)CSc2nc(C)cc(C)c2C#N)c1,.,.,.,6,-4,.
Cc1nc(CNS(=O)(=O)c2ccc3c(c2)CCCC3)cs1,2.4*,-135,39,.,.,0.6
COc1cc(OC)cc(C(=O)NC(=S)NCCc2ccccc2)c1,0.5,51*,48,6,-4,0.5
CCCCc1[nH]c(=O)c(C#N)c2c1CSC(C)(C)C2,0.6,37,63*,.,.,0.4
CC(C)(C)OC(=O)N[C@@H](Cc1ccccc1)c1nnc(S(=O)(=O)Cc2cccc(F)c2)o1,0.4,60*,42,14,-11,0.6
CC1CCc2sc3ncnc(N4CCOCC4)c3c2C1 (stereo unspecified),0.4,61*,96*,11,-8,0
O=C(Cc1coc(-c2ccc(F)cc2)n1)NCc1ccccc1,0.7,30,30,.,.,0.7
Cc1ccc(S(=O)(=O)C/N=C(/NC(=S)N(c2ccccc2)c2ccccc2)c2ccccc2)cc1,0.3,69*,28,-2,-1,0.7
O=C(Nc1nccs1)C1CCN(S(=O)(=O)c2cnc[nH]2)CC1,0.1,86*,29,.,.,0.7
COC(=O)c1cc(C(=O)OC)n(Cc2ccc(Cl)cc2Cl)n1,1.1,-6,26,-10,8,0.7
CCOC(=O)c1cccc(NC(=O)COc2ccc([N+](=O)[O-])cc2)c1,0.2,77*,57*,-8,6,0.4
CC(=O)Nn1c(COc2ccccc2C)nc2ccccc2c1=O,0.2,77*,76*,5,-6,0.2
COc1ccc(CC(=O)NC2CCN(Cc3nnnn3C(C)(C)C)CC2)cc1OC,1.1,-9,-6,15,-14,1.1
COc1ccc(OC)c(S(=O)(=O)Nc2ccccc2C)c1,0.8,23,87*,-11,10,0.1
CCCCC(CC)CNC(=O)CN(C)S(=O)(=O)c1cccc2nsnc12 (stereo unspecified),0.7,26,23,.,.,0.8
CCOC(=O)C1=C(C)N=C2SCCC(=O)N2[C@@H]1/C=C/c1ccccc1,0.5,50,33,5,-2,0.7
